Reference: PubChem BioAssay
The source made the active and inactive calls.

Tests used:
[1] = binders of probe aFSTL3 on microarray, primary screen, stem cell growth factor project, biochemical, small-molecule microarray, fluorescence 635/667 (AID 1064); details: higher = more signal;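 note: measures binding of the biotinylated anti-FSTL3 antibody to printed compounds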
[2] = binders from COS7 lysate, DM2A8 probe, primary screen, torsin A project, cell lysate, small-molecule microarray, fluorescence 635/667 (AID 1065); details: higher = more signal, COS7 lysate expressing mutant human TOR1A
[3] = binders of probe aFGF2 on microarray, primary screen, stem cell growth factor project, biochemical, small-molecule microarray, fluorescence 635/667 (AID 1067); details: higher = more signal;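 note: measures binding of biotinylated aFGF2 protein to printed compounds on slides; z-score merges feature fluorescence and signal-to-noise across triplicate slides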
[4] = binders of probe aFGF10 on microarray, primary screen, stem cell growth factor project, biochemical, small-molecule microarray, fluorescence 635/667 (AID 1071); details: higher = more signal;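 note: score merges 667 nm spot intensity and signal to noise from triplicate slides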
[5] = molecular target: Neurogenic locus notch homolog protein 2 (Homo sapiens) (UniProt Q04721); assay: Notch2 binders on small-molecule microarrays, primary screen, biochemical, small-molecule microarray, 635 nm fluorescence, stem cell growth factors (AID 1073); details: Notch2 binding, higher = more signal
[6] = molecular target: Pro-neuregulin-1, membrane-bound isoform (Homo sapiens) (UniProt Q02297); assay: NRG1 binders on small-molecule microarrays, primary screen, psychiatric disease protein project, biochemical, small-molecule microarray, fluorescence 635/667 (AID 1075); details: NRG1 binding, 635 nm fluorescence, higher = more signal;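 note: score combines 667 nm spot fluorescence with signal to noise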
[7] = test system: Neuregulin-1 EGF-like domain; assay: binders of neuregulin-1 EGF-like domain, primary screen, biochemical, small-molecule microarray, 635 nm fluorescence (AID 1081); details: small-molecule microarray binding, higher = more signal;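 note: binding of the protein to compounds printed on small-molecule microarray slides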
[8] = FRG1 promoter luciferase signal modulators, primary screen, FRG1 inhibition for FSHD, cell-based, C2C12 myotubes, firefly/Renilla luciferase, luminescence (AID 1084); details: higher = more signal, called active from +8 up or from −8 down
[9] = binders of probe aFST on microarray, primary screen, stem cell growth factor project, biochemical, small-molecule microarray, fluorescence 635/667 (AID 1086); details: higher = more signal;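 note: score merges 667 nm fluorescence with signal-to-noise of each printed compound spot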
[10] = binders of probe aHhip on microarray, primary screen, stem cell growth factor project, biochemical, small-molecule microarray, fluorescence 635/667 (AID 1087); details: higher = more signal;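 note: score merges spot fluorescence at 667nm with spot signal to noise ratio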

Chain of Neurogenic locus notch homolog protein 2 (Homo sapiens) (Q04721 whole entry, looked up, canonical isoform): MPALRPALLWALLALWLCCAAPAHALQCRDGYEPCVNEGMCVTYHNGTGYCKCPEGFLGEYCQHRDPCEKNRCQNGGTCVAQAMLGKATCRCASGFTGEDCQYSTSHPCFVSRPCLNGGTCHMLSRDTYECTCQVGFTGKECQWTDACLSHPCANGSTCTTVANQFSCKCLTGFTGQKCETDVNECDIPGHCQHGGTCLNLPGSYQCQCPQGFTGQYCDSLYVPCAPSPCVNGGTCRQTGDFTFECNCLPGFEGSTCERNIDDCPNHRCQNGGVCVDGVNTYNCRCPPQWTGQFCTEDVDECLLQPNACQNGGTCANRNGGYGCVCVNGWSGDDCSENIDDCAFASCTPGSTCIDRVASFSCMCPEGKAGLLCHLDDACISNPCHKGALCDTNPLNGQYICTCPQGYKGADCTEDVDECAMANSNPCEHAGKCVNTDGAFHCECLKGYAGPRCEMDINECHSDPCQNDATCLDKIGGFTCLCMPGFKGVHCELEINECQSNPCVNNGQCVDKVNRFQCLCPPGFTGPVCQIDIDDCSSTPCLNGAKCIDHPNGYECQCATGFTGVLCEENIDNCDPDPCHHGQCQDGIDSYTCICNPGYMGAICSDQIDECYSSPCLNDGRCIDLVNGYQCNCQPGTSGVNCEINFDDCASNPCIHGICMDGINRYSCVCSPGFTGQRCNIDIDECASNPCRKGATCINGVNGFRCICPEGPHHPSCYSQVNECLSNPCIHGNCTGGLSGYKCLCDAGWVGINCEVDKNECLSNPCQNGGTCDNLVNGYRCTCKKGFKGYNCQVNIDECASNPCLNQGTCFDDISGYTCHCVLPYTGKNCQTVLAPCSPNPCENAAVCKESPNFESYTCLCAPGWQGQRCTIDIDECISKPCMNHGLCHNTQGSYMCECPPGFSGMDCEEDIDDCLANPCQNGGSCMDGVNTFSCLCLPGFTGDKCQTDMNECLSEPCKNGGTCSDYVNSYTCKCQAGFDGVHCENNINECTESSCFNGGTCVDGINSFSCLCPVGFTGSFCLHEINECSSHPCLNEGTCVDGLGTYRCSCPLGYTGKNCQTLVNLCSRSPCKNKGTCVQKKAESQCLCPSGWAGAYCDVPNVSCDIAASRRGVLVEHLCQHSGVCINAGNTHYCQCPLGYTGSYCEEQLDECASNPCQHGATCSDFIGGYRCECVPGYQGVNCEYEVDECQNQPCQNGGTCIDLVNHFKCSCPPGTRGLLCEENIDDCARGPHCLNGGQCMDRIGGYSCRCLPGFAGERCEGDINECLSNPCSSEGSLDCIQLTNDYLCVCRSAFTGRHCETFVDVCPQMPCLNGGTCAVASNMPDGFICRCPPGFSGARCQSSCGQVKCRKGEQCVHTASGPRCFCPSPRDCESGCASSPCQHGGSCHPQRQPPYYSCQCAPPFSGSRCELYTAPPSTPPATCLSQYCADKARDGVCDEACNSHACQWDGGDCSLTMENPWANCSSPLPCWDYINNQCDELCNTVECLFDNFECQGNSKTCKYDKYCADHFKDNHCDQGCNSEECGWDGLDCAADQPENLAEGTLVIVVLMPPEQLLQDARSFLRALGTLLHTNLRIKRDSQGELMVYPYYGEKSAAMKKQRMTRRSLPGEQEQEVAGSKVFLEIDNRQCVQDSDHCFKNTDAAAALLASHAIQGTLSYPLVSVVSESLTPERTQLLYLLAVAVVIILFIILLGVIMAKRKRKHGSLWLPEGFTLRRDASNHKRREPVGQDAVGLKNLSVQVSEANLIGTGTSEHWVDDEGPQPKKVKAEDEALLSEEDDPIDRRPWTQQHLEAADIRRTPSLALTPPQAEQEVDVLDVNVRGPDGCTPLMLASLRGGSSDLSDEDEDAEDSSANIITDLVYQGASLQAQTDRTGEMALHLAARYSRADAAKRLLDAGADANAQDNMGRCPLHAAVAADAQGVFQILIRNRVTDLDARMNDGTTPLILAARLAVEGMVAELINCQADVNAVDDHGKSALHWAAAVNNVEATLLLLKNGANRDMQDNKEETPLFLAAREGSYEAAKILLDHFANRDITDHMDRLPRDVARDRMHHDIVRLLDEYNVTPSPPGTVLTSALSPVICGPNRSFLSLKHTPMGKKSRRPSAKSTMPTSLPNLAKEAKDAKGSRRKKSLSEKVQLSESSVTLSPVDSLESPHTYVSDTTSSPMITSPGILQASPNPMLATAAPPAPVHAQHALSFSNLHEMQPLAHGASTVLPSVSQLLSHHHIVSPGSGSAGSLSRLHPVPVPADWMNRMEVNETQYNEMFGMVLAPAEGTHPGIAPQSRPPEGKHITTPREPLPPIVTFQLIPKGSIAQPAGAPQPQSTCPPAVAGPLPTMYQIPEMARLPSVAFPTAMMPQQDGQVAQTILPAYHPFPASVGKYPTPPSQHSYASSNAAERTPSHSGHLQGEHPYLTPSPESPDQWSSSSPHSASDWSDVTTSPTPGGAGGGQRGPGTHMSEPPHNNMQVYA
Chain of Pro-neuregulin-1, membrane-bound isoform (Homo sapiens) (Q02297 whole entry, looked up, the tested form may be a part, canonical isoform): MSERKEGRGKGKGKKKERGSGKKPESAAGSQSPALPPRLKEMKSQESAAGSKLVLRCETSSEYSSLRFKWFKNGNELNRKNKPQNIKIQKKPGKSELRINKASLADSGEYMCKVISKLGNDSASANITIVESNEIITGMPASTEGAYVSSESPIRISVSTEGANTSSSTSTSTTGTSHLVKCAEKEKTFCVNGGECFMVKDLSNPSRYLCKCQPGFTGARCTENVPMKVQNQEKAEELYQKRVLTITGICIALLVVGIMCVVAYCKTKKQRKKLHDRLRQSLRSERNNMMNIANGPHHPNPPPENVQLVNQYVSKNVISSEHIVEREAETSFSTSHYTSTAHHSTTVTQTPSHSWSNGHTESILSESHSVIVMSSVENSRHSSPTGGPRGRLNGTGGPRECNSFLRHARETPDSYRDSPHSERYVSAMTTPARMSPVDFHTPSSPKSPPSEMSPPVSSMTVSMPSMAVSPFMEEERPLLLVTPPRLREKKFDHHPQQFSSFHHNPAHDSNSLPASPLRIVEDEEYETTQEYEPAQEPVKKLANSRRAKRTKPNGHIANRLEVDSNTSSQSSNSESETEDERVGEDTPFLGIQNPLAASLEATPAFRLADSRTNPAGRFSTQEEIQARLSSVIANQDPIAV

SMILES	composite z-score [1]	composite z-score [2]	composite z-score [3]	composite z-score [4]	composite z-score [5]	composite z-score [6]	composite z-score [7]	z-score [8]	composite z-score [9]	composite z-score [10]
COC(=O)C(CC#Cc1ccc2c(c1)[C@]1(C(=O)N2)[C@H](c2ccc(OCCO)cc2)N2[C@H](c3ccccc3)[C@H](c3ccccc3)OC(=O)[C@H]2[C@@H]1C(=O)N1CCCCCCC1)C(=O)OC	3.41	1.91	0.826	1.21	1.14	1.93	1.27	-0.378 (inactive)	3.21	1.45
[N-]=[N+]=Nc1ccccc1C[C@@]1(C(=O)NCc2ccccc2)N=C(c2ccc(OCCCO)cc2)O[C@@H]1c1ccccc1N=[N+]=[N-]	0.581	0.504	0.0678	1.04	1.09	0.966	1.06	-1.24 (inactive)	0.602	-0.175
O=C1C=C(c2ccccc2)C(=O)C2=C1CC([C@H]1Oc3ccccc3S(=O)(=O)N3CCC[C@@H]13)=CC2	-0.415	-0.618	-0.119	-0.0024	-0.103	0.0032	-0.702	-0.7 (inactive)	1.49	-0.0296
C=C(COC)C(=O)CC[C@@H](OC(=O)c1ccccc1-c1ccccc1C(=O)O)c1ccc(OCCO)cc1	-0.209	0.487	-0.132	-0.252	-0.638	-0.335	0.685	2.6 (inactive)	-0.0463	-0.0994
COc1ccc([Si](C)(C)[C@H]2[C@H](CC(=O)N3Cc4ccccc4C[C@H]3CO)O[C@@]3(C(=O)N(C)c4c(Br)cc(C)cc43)[C@@H]2C)cc1	-0.0669	0.403	-0.119	0.333	0.363	1.05	1.11	-4.4 (inactive)	0.334	-0.132
COCCCNC(=O)[C@@]1(Sc2ccc(C)cc2)CC(=O)N(Cc2ccccc2C(F)(F)F)[C@@H]1c1ccc(CO)cc1I	1.21	-0.204	-0.132	-2.12	-1.8	1.17	-0.823	-0.903 (inactive)	-0.228	-0.132
COC(=O)C(CC#Cc1ccc2c(c1)[C@]1(C(=O)N2)[C@H](C(=O)NC[C@H](O)c2ccccc2)[C@H]2C(=O)O[C@H](c3ccccc3)[C@H](c3ccccc3)N2[C@@H]1c1ccccc1OCCO)C(=O)OC	-0.266	0.423	-0.0996	0.558	1.08	1.27	1.3	0.0111 (inactive)	0.254	0.0749
CC(C)(C)N1CC=CC23O[C@@H]4C=CCOC(=O)[C@@H]4[C@H]2C(=O)N(CCO)[C@@H]3C1=O (stereo not given in full)	0.56	-0.483	-0.206	-0.437	-0.638	1.87	1.66	0.639 (inactive)	-0.633	-0.274
CC1CC/C=C\[C@H]2OC34C=CCN(c5ccc(Cl)cc5)C(=O)[C@H]3N(CCCCCCO)C(=O)[C@]4(C)C2C(=O)O1 (stereo not given in full)	-0.147	-0.965	-0.176	-0.219	-0.705	0.639	1.52	0.975 (inactive)	-0.56	-0.204
NC(=O)NCC#Cc1ccc2c(c1)[C@]1(C(=O)N2)[C@H](c2ccc(OCCO)cc2)N2[C@H](c3ccccc3)[C@H](c3ccccc3)OC(=O)[C@H]2[C@@H]1C(=O)NC[C@H](O)c1ccccc1	-0.142	-0.329	-0.0586	0.029	0.322	0.577	-0.164	-0.0847 (inactive)	0.103	-0.134
O=C1C2C=CC(C(O)C3CCCCC3)N(n3cnnc3)C2C(=O)N1Cc1ccccc1 (stereo not given)	-0.0187	0.396	0.0498	0.792	0.884	1.07	1.3	1.11 (inactive)	1.47	-0.299
COc1ccc([Si](C)(C)[C@H]2[C@H](CCO)O[C@@]3(C(=O)N(Cc4cccc(N(C=O)c5ccccc5)c4)c4ccccc43)[C@@H]2C)cc1	-0.364	0.35	0.0155	1.09	1.14	0.97	1.08	-0.837 (inactive)	0.638	-0.236
CC(C)C[C@H]1NC(=O)C([C@@H](C)OCc2ccccc2)NC(=O)[C@@]23C(=O)N[C@@H](Cc4ccccc4)C2[C@H](C)[C@@]2(C)O[C@H]2C3/C=C/C/C=C\CNC1=O (stereo not given in full)	-0.61	0.583	-0.0712	0.775	0.831	1.21	1.06	2.71 (inactive)	0.517	3.36
C=CCOC(=O)[C@@H]1[C@H]2C(=O)O[C@H](c3ccccc3)[C@H](c3ccccc3)N2[C@H](c2ccc(OCCOC(=O)[C@H]3C[C@H]4C(=O)NCC(=O)N4[C@H]3c3cccc(OCCO)c3)cc2)[C@@]12C(=O)Nc1ccc(I)cc12	-0.0708	0.727	-0.0383	-0.0265	0.593	1.16	1.23	0.779 (inactive)	0.275	-0.0296
CC(=O)c1ccc(C(O)C2C=CC3C(=O)N(c4ccccc4)C(=O)C3N2Nc2ccc(C(C)C)cc2)cc1 (stereo not given)	0.305	-0.152	-0.0226	0.897	1.37	1.55	1.09	0.59 (inactive)	1.51	-0.106
CCCC[C@H]1OB(O)C[C@H]2C1=C(COc1ccccc1)C[C@H]1C(=O)C=CC(=O)[C@H]12	-0.315	0.351	-0.0503	0.603	0.489	0.169	0.19	-1.1 (inactive)	0.23	0.316
COC(=O)[C@H](Cc1ccc(O)cc1)N[C@@H](/C=C/C1CC1)[C@H](O)Cc1ccccc1	-0.262	0.396	-0.187	0.154	0.023	-0.721	-0.776	-0.269 (inactive)	-0.437	-0.0994

SMILES	composite z-score [1]	composite z-score [2]	composite z-score [3]	composite z-score [4]	composite z-score [5]	composite z-score [6]	composite z-score [7]	z-score [8]	composite z-score [9]	composite z-score [10]
CCOC(=O)C[C@H]1[C@H](OC(=O)c2ccccc2-c2ccccc2)[C@@H](NC(=O)C2CCCCC2)c2cc(OCCCO)ccc2N1C(=O)c1ccc2ccccc2n1	-0.484	0.0817	-0.0594	0.53	0.813	0.388	0.825	0.396 (inactive)	0.512	-0.0296
COc1ccc(CCNC(=O)[C@@H]2c3ccccc3C(=O)N(Cc3ccccc3OC)[C@H]2c2ccc(CO)cc2)cc1	-0.26	0.678	0.0021	0.131	1.03	1.29	1.31	-2.5 (inactive)	0.428	-0.266
CN(C)CCCNC(=O)[C@@H]1c2ccccc2C(=O)N(Cc2ccccc2C(F)(F)F)[C@H]1c1ccc(CO)cc1	1	-0.335	-0.0416	-0.702	-1.03	1.01	-0.23	-1.28 (inactive)	-0.0464	-0.149
CCOC(=O)C1=CCC(c2cc3ccccc3[nH]2)N(CCN2CC(C(=O)OCC)=CCC2c2cc3ccccc3[nH]2)C1 (stereo not given)	-0.0107	-0.75	-0.0216	0.433	1.06	1.82	1.32	2.57 (inactive)	0.74	-0.361
COCCn1c(C(=O)N(C)C)cc2c1C[C@H]1CN(C(=O)c3ccccc3)[C@@](Cc3ccc(OC)cc3)(C(=O)OC)[C@@H]21	0.609	-0.478	-0.19	0.34	1.64	1.54	1.27	1.54 (inactive)	1.32	0.0053
CC(C)(C)N1CC=CC23O[C@@H]4/C=C\CCCOC(=O)C4[C@H]2C(=O)N(CCCO)[C@@H]3C1=O (stereo not given in full)	0.164	-0.496	-0.203	-0.147	-0.864	1.07	1.1	0.502 (inactive)	-0.582	-0.286
NC(=O)N1C(=O)C2C(C1=O)C1C=C(CCCO)C2C(c2ccc(CN3CCCC3)cc2)N1Cc1cc2c(cc1Br)OCO2 (stereo not given)	0.117	0.19	-0.0909	-0.0906	-0.362	-0.311	0.626	-0.905 (inactive)	-0.369	-0.476
CC1=C([C@H](O)CCc2ccccc2)[C@H](CO)n2c(=O)n(-c3ccccc3)c(=O)n2C1	-0.312	-0.322	-0.159	0.0052	-0.371	-0.355	-0.56	-0.973 (inactive)	-0.429	-0.236
O=C1[C@H]2C=C(I)[C@H](C[C@@H]2c2ccccc2)[C@@]12CO2	-0.372	-0.0809	-0.104	-0.142	0.0878	-0.165	-0.507	1.55 (inactive)	0.281	-0.214
CCOC(=O)C1=CC[C@@H](c2ccc(OC)cc2)N(S(=O)(=O)c2ccc(C)cc2)[C@H]1c1ccc(C)cc1	-0.208	-0.236	-0.062	0.584	1.52	0.46	1.05	0.0599 (inactive)	1.11	-0.0618
CN1C(=O)C2C(C3CC3)C=C3CN(Cc4cccc(Cl)c4)[C@@H]([C@@H](O)Cc4ccccc4)C3C2C1=O (stereo not given in full)	-0.357	0.268	-0.229	0.0719	0.999	1.03	1.23	-1.31 (inactive)	-0.156	0.0854
CC(=O)NCCCC[C@@H]1NC(=O)[C@H]2C[C@@H](C(=O)NCCCCCCNC(=O)CS)[C@@H](c3cccc(OCCO)c3)N2C1=O	0.419	0.611	0.0252	0.492	-0.681	0.465	1.42	0.799 (inactive)	-0.0535	-0.0618
CC(C)N1C(=O)c2ccccc2[C@](C)(C(=O)NCC(F)(F)F)[C@@H]1c1ccc(CO)cc1	0.531	-0.226	-0.0698	-1	-0.334	0.583	0.107	-0.229 (inactive)	-0.299	-0.105
O=C(N1CCOCC1)[C@@]1(Cc2ccccc2)COC(c2ccc(OCCCO)cc2)=N1	1.06	0.615	0.0094	0.64	0.763	1.49	1.06	-1.28 (inactive)	0.48	0.264
Cc1ccc(N2C(=O)c3ccccc3[C@](C)(C(=O)NCCCN(C)C)[C@@H]2c2ccc(CO)cc2)nc1	0.908	-0.109	-0.1	-0.436	-0.676	-0.114	0.582	1.36 (inactive)	0.423	-0.236
C=CCNC(=O)[C@H]1[C@@H]2C(=O)O[C@@H](c3ccccc3)[C@@H](c3ccccc3)N2[C@@H](c2ccc(OCCO)cc2)[C@]12C(=O)Nc1ccccc12	-0.0085	0.586	0.083	0.331	-0.353	1.65	1.13	-2.89 (inactive)	-0.189	-0.613
